Source: PubChem
This excerpt belongs to a sample that is enriched for hits.
TTR transcr act – TTR transcription activation, primary screen; SH-SY5Y TTR promoter Gaussia luciferase, luminescence; 100% = recombinant luciferase protein wells; 92,000 compounds, 1.3% hits; AID 1117267; activation, % at 16.7 µM;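 active = activation above the mean of all tested compounds plus 3 SD, cut at about 9.5% in these data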;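 also: cells exposed to compounds for one day before reading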
HuH7 TTR inh – decreases TTR transcription in HuH7 cells in activator counter-screen; HuH7 TTR promoter-Gaussia luciferase reporter, luminescence; inhibition, % at 16.7 µM; 1,100 compounds, 4% hits; shares compounds with TTR transcr act;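 active = average inhibition above the solvent-only control wells' mean plus 3 SD, cut at about 15% in these data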;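 also: inhibitors lower well luminescence so higher value means more inhibition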
TTR act confirm – confirmation of human transthyretin transcription activators | shares compounds with TTR transcr act | activation, % at 16.7 µM | SHSY5Y TTR promoter Gaussia luciferase, luminescence; 100% = purified Lucia enzyme wells, no cells | 1,100 tested, under 10 active;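 active = mean activation above a set limit taken from the earlier primary screen, cut at about 11% in these data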
Each line names hits and unclear results; the compound was inactive in the other large screens (follow-up assays come after a bar, where shown).

Cc1ccc(/C=C/C2=NN(Cc3ccc(Cl)c(Cl)c3)C(=O)CC2)cc1	TTR transcr act 13 | HuH7 TTR inh inactive | TTR act confirm inactive
Cc1cccc(NC(=O)c2nc[nH]c2C(=O)N[C@@H](C)c2ccccc2)c1	none
CC(C)CCCCCCCCc1cccc(O)c1C(=O)O	none
CC(C)C(NC(=O)c1ccc(C(C)(C)C)cc1)C(=O)NCC1(N(C)C)CCCCC1 (configuration not stated)	none
CCC(C)(C)n1nnnc1C(c1cc2cccc(C)c2[nH]c1=O)N1CCN(C(=O)c2ccco2)CC1 (configuration not stated)	none
Cc1noc(NC(=O)c2ccccc2C(F)(F)F)c1C#N	TTR transcr act 12 | HuH7 TTR inh inactive | TTR act confirm inactive
Cc1cc(=O)oc2cc(OCCSc3nnc(-c4ccccc4)o3)ccc12	none
O=C(Nc1ccc(F)cc1)OC1CC2CC1[C@H]1CCCCN1[C@H]2Cc1ccccc1 (some centres not stated)	none
C#CCOCCOCCOCCNc1nc(N2CCN(C(=O)Cn3cc(CCCN=C(N)N)nn3)CC2)nc(N2CCN(C(=O)[C@H](Cc3ccc(O)cc3)n3cc(CCO)nn3)CC2)n1	none
O=C(NC1CCCCN(Cc2ccc(Cl)cc2)C1=O)c1ccc(Cl)cc1Cl (configuration not stated)	none
CCNC(=O)COC(=O)c1cc(=O)[nH]c2ccccc12	none
C=CCNCCCCOc1ccc(OCc2ccccc2)cc1	none
N#CN1CCC(NS(=O)(=O)c2ccc(F)cc2)C1 (configuration not stated)	none
CC(=O)C(=Cc1cn(-c2ccccc2)nc1-c1ccccc1)C(C)=O	none
O=C(Nc1ccc2oc(-c3ccncc3)nc2c1)c1ccc(Br)o1	TTR transcr act 10.2 | HuH7 TTR inh inactive | TTR act confirm inactive
CCN(CC)S(=O)(=O)c1ccc(N2CCOCC2)c(NC(=O)Cc2ccc(Cl)cc2)c1	none
CC1C(C#N)=C(N)OC2=C1C(=O)CC(c1ccccc1)C2 (configuration not stated)	TTR transcr act 15 | HuH7 TTR inh inactive | TTR act confirm inactive
O=C1NC[C@H](CCCCN2CCN(CC3CCCCC3)C(=O)C2=O)N(Cc2ccccc2)C1=O	none
CC(=O)c1ccc(OCC(O)CNCc2ccc3c(c2)OCO3)cc1 (configuration not stated)	none
COc1ccc(S[C@]2(C(=O)N3CCOCC3)CC(=O)N[C@@H]2c2ccc(OC)cc2)cc1	none
CC1(C)CC(=O)C=C(c2ccc(COC(=O)c3cccc(C(F)(F)F)c3)cc2)C1=O	none
O=C1[C@H]2[C@@H](/C=C/c3ccccc3)N3C(=O)CN(CC4CC4)C(=O)[C@@]3(Cc3ccccc3)[C@H]2C(=O)N1c1ccccc1	none
CN(C)CCNCc1ccccc1OC1CCCC1	TTR transcr act 21 | HuH7 TTR inh inactive | TTR act confirm inactive
CN(C)S(=O)(=O)c1cccc(NC(=O)CO/N=C(\N)c2ccccc2)c1	none
CC(C)(CO)NC12CC3CC(CC(C3)C1)C2	none
COc1ccc(S(=O)(=O)NC(N)=NCCc2ccc(OC)c(OC)c2)cc1C	TTR transcr act 12 | HuH7 TTR inh inactive | TTR act confirm inactive
N=c1c2c(ccn1CCCCc1ccccc1)Oc1ccc3ccccc3c1C2c1ccccc1 (configuration not stated)	none
COc1ccc(S(=O)(=O)NCc2cccnc2)c(Cl)c1Cl	none
Cc1ccc2nc(-c3sc4nc(C)ccc4c3N)[nH]c2c1	none
CCOc1ccc(CCNC(=O)c2ccc3[nH]ccc3c2)cc1OCC	none
COC1OC(COCc2ccccc2)C2OC(C)(C)OC2C1O (configuration not stated)	none
Cc1cc(Cl)nc2c(C(C)C)cccc12	TTR transcr act 17 | HuH7 TTR inh inactive | TTR act confirm inactive
COc1ccccc1OCCN1C(=O)S/C(=C\c2ccco2)C1=O	TTR transcr act 10 | HuH7 TTR inh inactive | TTR act confirm inactive
Cc1ccc(CNC(=O)c2ccc(N3CCC4(CC3)CC(c3ccccc3)=NO4)c(NC(=O)c3ccco3)c2)cc1	none
CCCn1nc2cc(C(=O)NCc3ccccc3OC)ccc2c1OCC	none
O=C1CC(c2ccc3c(c2)OCO3)N=C2N(Cc3ccc4c(c3)OCO4)C/C(=C/c3ccccc3)N12 (configuration not stated)	none
O=C(Nc1ccc(C(O)(C(F)(F)F)C(F)(F)F)cc1)c1ccccc1C(F)(F)F	none
O=C1CCC(c2ccccc2)N1c1ccccc1 (configuration not stated)	none
C/C(=N\Nc1ccc(Cl)c(C(=O)O)c1)c1ccc2c(c1)OCO2	none
O=S1(=O)c2ccc(N3CCC[C@H]3CO)cc2O[C@@H]2CCN1C2	none
CCOP(=O)(OCC)C(NC(=O)NS(=O)(=O)c1ccc(C)cc1)c1ccccc1 (configuration not stated)	none
COc1cc(/C=N\NC(=O)C(C)(C)O)ccc1OC/C=C/c1ccccc1	none
Cn1ccc2c(-c3ccc(F)cc3)cc3c(c21)C1CCC3C1 (configuration not stated)	none
N#Cc1c(-c2cccc(Cl)c2)[nH]c(=S)[nH]c1=O	none
COc1cc(NC(=O)Cn2cnc3c(OCc4ccccc4)ncnc32)cc(OC)c1OC	none
COC(=O)N[C@H]1CC=C[C@@H]1Cc1cccc(Oc2ccccc2)c1	none
CC(C)C(NC(=O)[C@H](Cc1ccc(O)cc1)NC(=O)OC(C)(C)C)P(=O)(O)OC(Cc1ccccc1)C(=O)O (some centres not stated)	none
O=C(Cc1ccccc1)NN1C(=O)C2C3C=CC(C3)C2C1=O (configuration not stated)	none
O=C(NC(=S)Nc1ccccc1Cl)c1csnn1	TTR transcr act 13.2 | HuH7 TTR inh inactive | TTR act confirm inactive
O=C(O[C@H]1CC[C@@]23CCCN2C(=O)CCC[C@H]3C1)N1CCOCC1	none
Cc1ccc(N(C(C)C(=O)O)S(=O)(=O)c2c(C)[nH]c(=O)[nH]c2=O)cc1 (configuration not stated)	TTR transcr act 10.2 | HuH7 TTR inh inactive | TTR act confirm inactive
O=C(c1ccc(Cl)c(Cl)c1)N1CCN(c2ccnc3cc(Cl)ccc23)CC1	none
Cc1cccc(NC(=S)N2CCN(c3ccccn3)CC2)c1	none
C[C@@H](O[Si](c1ccccc1)(c1ccccc1)C(C)(C)C)[C@@H]1NC(=O)[C@@H]2C[C@]3(Br)c4ccccc4N(S(=O)(=O)c4ccccc4)[C@@H]3N2C1=O	none
O=C(Cc1ccccc1)NN1C(=O)C2C3C=CC(C4CC34)C2C1=O (configuration not stated)	TTR transcr act 10 | HuH7 TTR inh inactive | TTR act confirm inactive
CC(C)c1cc(-c2cc(-c3ccc(Cl)cc3)on2)nc(NC2CCCC2)n1	none
Cc1cc(NCCO)c2cc(O)ccc2n1	none
C[C@H](NCc1c[nH]c2ccccc12)c1ccccc1	none
CCOC(=O)c1sc(N(Cc2ccccc2)C(=O)COC(=O)c2ccccc2O)nc1C	TTR transcr act 13.0 | HuH7 TTR inh inactive | TTR act confirm inactive
COc1cc(CN2CCC(C(=O)NC3CCCC3)CC2)cc(OC)c1O	none
O=S1(=O)c2ccc(N3CCC[C@H]3CO)cc2O[C@H]2CCN1C2	none
CCN(C(=S)Nc1ccc(C(C)=O)cc1)C1CCCCC1	TTR transcr act 32 | HuH7 TTR inh inactive | TTR act confirm inactive
CC(=O)Nc1nnc(SCC(=O)N2CCc3ccccc32)s1	none
Cc1c(C2(O)CCCCC2)[nH]c2cnccc12	none
